Source: PubChem (several laboratories)
Shown are actives, neighbours in structure and some others; about 3.6% of the full set was active somewhere.
DAT uptake mod: modulates human dopamine transporter uptake under cocaine. LLC-PK1 hDAT cells, [14C]-dopamine uptake with cocaine IC80; actives deviate in either direction. B-score at 10 µM. hit rate 1.3% among 110,000. AID 449768;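 active = Z score or B-score, a plate-position-corrected score, falls beyond the plate's 99.7% confidence bounds, in either direction; inactive = both scores lie inside the 99.7% bounds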;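 note: scored against the spread of the other compound wells on the same plate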
Target sequence (Q01959 whole entry, looked up): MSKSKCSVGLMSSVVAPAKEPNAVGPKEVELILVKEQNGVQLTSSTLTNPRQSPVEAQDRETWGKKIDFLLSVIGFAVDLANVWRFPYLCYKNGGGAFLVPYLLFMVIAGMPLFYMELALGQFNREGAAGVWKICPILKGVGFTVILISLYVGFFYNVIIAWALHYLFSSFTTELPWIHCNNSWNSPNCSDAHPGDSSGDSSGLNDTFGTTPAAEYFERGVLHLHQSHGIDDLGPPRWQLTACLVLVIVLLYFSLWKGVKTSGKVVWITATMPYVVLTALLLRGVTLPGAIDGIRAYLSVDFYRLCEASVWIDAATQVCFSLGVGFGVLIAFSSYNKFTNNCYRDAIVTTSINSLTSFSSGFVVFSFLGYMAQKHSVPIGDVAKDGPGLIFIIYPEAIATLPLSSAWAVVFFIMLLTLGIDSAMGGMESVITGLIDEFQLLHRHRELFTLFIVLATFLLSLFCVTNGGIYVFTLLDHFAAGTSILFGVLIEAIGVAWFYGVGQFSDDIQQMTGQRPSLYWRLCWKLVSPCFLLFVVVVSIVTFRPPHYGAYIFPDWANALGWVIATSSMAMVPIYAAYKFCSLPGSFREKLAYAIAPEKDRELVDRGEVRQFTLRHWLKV
bCat KO growth: beta-catenin-lacking colon tumor cell growth suppression. HCT116 beta-catenin knockout viability, CellTiter-Glo, 60 h; hits give low values. viability, % at 10 µM. hit rate 1.5% among 140,000. AID 818;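 active = viability at or under a set limit, the compound median less 4 SD, cut at about 6% in these data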;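 note: 0% = Hyamine 1622 control at 20 µM and 100% = untreated cell control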
WT yeast gro inh: growth inhibition of WT yeast, mitochondrial fusion screen. mitochondrial fusion phenotypic screen, WT strain. hit rate 2.1% among 190,000. inhibition, % at 10 µM. AID 1362; in the data active = inhibition above about 58%; tested in S. cerevisiae
HCT116 PTEN-null: growth suppressors of cells with PTEN tumor suppressor deletion; HCT116 PTEN-null viability, CellTiter-Glo, 60 h; hits give low values; viability, % at 10 µM; hit rate 1.2% among 140,000;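 active = viability at or below a set limit, 4 SD under the median of all tested compounds, cut at about 3.7% in these data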;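 note: PTEN knockout HCT116 line with beta catenin targeted HCT116 as companion control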
* hit, by the source's call; · = not tested or not shown.

SMILES	DAT uptake mod	bCat KO growth	WT yeast gro inh	HCT116 PTEN-null
Cc1cc(C)cc(NC(=S)NCc2ccc3[nH]c4c(c3c2)CCCC4)c1	·	35.1	72.0*	43.9
O=C(C1=C[C@H](C2CCCCC2)C[C@H](OCc2ccc(CO)cc2)O1)N1CCOCC1	0.577	·	6.0	·
O=C(CN1CCN(c2ccccn2)CC1)N(c1ccccc1)c1ccc2ccccc2c1	0.753	50.4	62.6*	50.4
O=C(COc1ncnc2scc(-c3ccccc3)c12)NCCN1C(=O)CSC1=O	·	·	-8.4	·
COc1ccc(-c2nc(-c3ccccn3)no2)cc1	·	·	64.4*	·
CCCCN1C[C@H](O)[C@@H](O)[C@H](O)[C@H]1CO	-0.918	1.0*	-8.6	1.2*
Cc1ccc(/C=C/C(=O)c2nc3ccccc3[nH]2)cc1	-0.154	2.5*	-0.4	2.7*
COc1ccc(CCNC(=S)Nc2cccc3ccccc23)cc1	·	71.0	68.0*	77.3
Cc1ccc(-n2nc3c([n+]2[O-])CCc2c-3no[n+]2[O-])cc1	-2.12	25.7	-10.6	18.9
CCCCCC/C(=N/O)c1ccccn1	0.00752	4.2*	1.6	4.0
CCOc1ccc(/C=C/C(=O)c2ccccc2)cc1OC	·	8.8	-21.9	7.4
COc1cccc(N(C(=O)CS(=O)CC(=O)Nc2ccc(F)cc2)C(C(=O)NC2CCCCC2)c2cccs2)c1 (centres undefined)	·	81.8	3.4	83.3
Nc1nc2ccccc2n1/N=C/c1cccnc1	0.00633	94.5	-6.4	90.8
O=C(c1ccc([N+](=O)[O-])cc1)N(Cc1ccc(Br)cc1)N1C(=O)CCCC1=O	-7.4*	101.1	21.6	110.3
CC(C)C(NS(=O)(=O)c1cccc2nsnc12)C(=O)Nc1nc2ccc(Cl)cc2s1 (centres undefined)	·	51.4	61.6*	63.0
O=C(Cn1ncc2c3ccccc3n(Cc3ccc(F)cc3)c2c1=O)N1CCN(c2ncccn2)CC1	2.79*	92.0	29.0	81.3
COc1ccccc1NC(=S)N(Cc1ccco1)Cc1cc2cc(C)ccc2[nH]c1=O	·	66.3	14.0	57.8
CCn1c(-c2ccc3ncccc3c2)n[nH]c1=S	3.12*	104.4	9.5	91.8
Cc1cc(C)cc(NC(=S)NCCSc2ccc(Cl)cc2)c1	·	61.5	80.5*	45.8
COc1cccc(-c2cc3nc4c(c(N5CCC6(CC5)OCCO6)n3n2)CCC4)c1	·	·	65.0*	·
COc1ccc(NC(=O)/C(C#N)=C/c2ccc(Sc3nncn3C)c([N+](=O)[O-])c2)cc1	·	·	7.0	·
NC(=O)NCCC1=CCCCC1	·	103.1	59.4*	101.3
Cc1cc(C)c(C(=O)Nc2ccc(Br)c(C(F)(F)F)c2)c(C)c1	·	56.8	81.1*	32.0
COc1cccc(N2CCN(CC(=O)Nc3ccc(SC(F)F)cc3)CC2)c1	·	92.8	63.0*	89.4
COc1ccc(CC(=S)N2CCOCC2)cc1OC	-0.0947	100.0	-13.6	95.2
SMILES	DAT uptake mod	bCat KO growth	WT yeast gro inh	HCT116 PTEN-null
C/C(CCC(=O)OC[C@H]1O[C@H](C#Cc2ccccc2)C=C[C@@H]1Oc1ccc(C)cc1)=N\O[C@@H](C)CN1CCCCc2nc(C)c(C)cc21	·	66.9	20.4	60.4
CC(NC(=O)/C(=C/c1ccc(OC(F)F)cc1)c1ccccc1)c1ccccc1 (centres undefined)	·	77.5	65.3*	70.6
Cc1ccc(OCC(=O)Nc2ccccc2[N+](=O)[O-])c(Br)c1	·	·	9.2	·
CCCc1cc(-c2nc(-c3ccc(Cl)cc3)cs2)ccn1	-0.414	79.1	78.0*	72.3
CN(C(=O)CCN1C(=O)C2C3C=CC(C3)C2C1=O)c1ccccc1 (centres undefined)	·	·	-3.3	·
COc1ccc(O[C@H]2C=C[C@@H](c3ccccc3)O[C@@H]2COC(=O)CC/C(C)=N/O[C@@H](C)CN2CCCCc3nc(C)c(C)cc32)cc1	·	67.8	66.7*	60.9
CCOC(=O)C1CC(c2ccc(Cl)cc2)=NNC1=O (centres undefined)	·	·	-2.7	·
CN(C)[C@@H]1CCC[C@@H]1OC(=O)C(c1ccccc1)c1ccccc1	·	93.6	-1.8	99.5
Cn1c(SC(C(=O)Nc2ccc(F)cc2)c2ccccc2)nc2ccccc21 (centres undefined)	·	66.3	55.6	58.8
CCN1CCN(CCNC(=O)c2ccc(/C=C3/Sc4ccccc4N(Cc4cccc(Cl)c4)C3=O)cc2)CC1	·	·	98.1*	·
COc1cc2nc(N3CCN(C(=O)C4COc5ccccc5O4)CC3)nc(N)c2cc1OC (centres undefined)	1.27	4.6*	7.5	8.8
Cc1c(CN(C)C)c2c(n1C)C(=O)c1ccc(Br)cc1-2	-1.24	68.0	-2.7	67.9
NS(=O)(=O)c1ccc(N/N=C/c2cn(-c3ccccc3)nc2-c2cccs2)c([N+](=O)[O-])c1	·	·	25.1	·
Cc1c(Cl)cccc1NC(=S)NCCC(C)C	-0.231	90.0	47.6	87.8
O=C1C=CCC(/C=C/c2ccccc2)O1 (centres undefined)	-1.2	4.3*	-26.1	3.9
O=C(O)c1ccc(-c2nc(-c3ccc(Cl)cc3)cs2)cc1	·	·	30.7	·
COc1ccc2c(c1)sc(=N)n2C	·	·	4.1	·
C=C(C(=O)c1ccccc1)C(CC(=O)c1ccccc1)c1ccccc1 (centres undefined)	·	4.8*	9.7	3.1*
CCOC(=O)Cn1cc(/C=C/[N+](=O)[O-])c2ccccc21	·	·	44.3	·
O=[N+]([O-])c1ccc(-c2cnc(SCc3ccccc3Cl)[nH]2)cc1	1.57	61.7	-5.8	53.4
CC(C)c1ccccc1NC(=S)NC(C)c1ccccc1 (centres undefined)	·	51.4	60.2*	50.0
c1csc(-c2nn3cnnc3c3ccccc23)c1	·	·	-4.5	·
O=C(N/N=C/c1ccccn1)c1ccc(Br)cc1	·	3.6*	25.4	3.6*
CCN(CC)C(=O)CNc1ccc(C(F)(F)F)cc1[N+](=O)[O-]	·	77.0	17.6	88.4
COc1ccc(C(=O)C(Cc2cc(C(C)=O)ccc2OC)N2CCCC2)cc1 (centres undefined)	·	·	-2.8	·
SMILES	DAT uptake mod	bCat KO growth	WT yeast gro inh	HCT116 PTEN-null
CC(C)Cc1cc(C(=O)N2CCN(C(c3ccccc3)c3ccccc3)CC2)no1	2.35	103.3	58.7*	89.7
COc1ccc(C2CC(c3c(-c4ccccc4)c4cc(Cl)ccc4[nH]c3=O)=NN2S(C)(=O)=O)cc1 (centres undefined)	0.596	87.2	6.0	84.9
Cc1ccc(C(c2nnnn2CCc2ccccc2)N2CCC(C)CC2)cc1 (centres undefined)	0.816	62.1	74.5*	55.0
Cc1ccc(N/C(=C\C(=O)c2ccccc2)C(=O)O)cc1	·	·	15.0	·
CCC1C(c2ccccc2)N(C)C(c2ccccc2)CC1(O)c1ccccc1 (centres undefined)	·	·	76.5*	·
CN(N)c1ccc2c(C(F)(F)F)cc(C(F)(F)F)nc2n1	·	·	21.4	·
Cc1ccccc1CSc1nnc2ccc(-c3ccncc3)nn12	·	·	-0.5	·
Cc1cc(NCCCn2ccnc2)n2ncc(-c3ccc(Cl)cc3)c2n1	4.08*	8.1	63.9*	4.5
Cc1ccnc(NC(=O)c2ccc([N+](=O)[O-])o2)c1	1.2	3.5*	5.7	4.2
COCCn1c(N)c(C(=O)NCC2CCCO2)c2nc3ccccc3nc21 (centres undefined)	0.954	63.7	-5.0	60.4
CCOC(=O)c1c(C)nc2sc(C(=O)Nc3ccc(C(C)=O)cc3)c(N)c2c1-c1ccc(OC)cc1	3.6*	56.9	6.3	47.7
CCOC(=O)c1sc(NC(=O)CSc2nnc(C(C)C)n2CC)nc1C	2.54*	99.9	12.7	93.5
CCc1nn2cc(C(=O)c3cc(Cl)ccc3O)cnc2c1-c1ccc(F)cc1	·	42.8	80.8*	17.8
COc1cc(CNn2cn[nH]c2=S)cc(Br)c1OCc1ccccc1F	·	·	72.3*	·
